Shown are actives, neighbours in structure and some others; about 8.8% of the full set was active somewhere.
KB-V1 cytotox = qHTS assay for MDR1-selective chemotherapeutics: Primary screen using the drug-selected MDR subline cells KB-V1; KB-V1 MDR cells viability, CellTiter-Glo, 72 h; Potency, µM (top dose mostly 46.1 µM), usual class: cytotoxic; 3.4% of 400,000 active; AID 1347076, 2019; also: potency is read from the fitted curve at half-maximal effect; nearly all actives have a fitted effect of over 60% in size
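KB-V1, DMEM (no phenol red) + 10% FBS; cpd pin-transferred, titration series; 72 h, 37 degrees C; CellTiter-Glo, luminescence. Data normalized, curve-fit.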
IL1B secr inh = qHTS for Inhibitors of Inflammasome Signaling: IL-1-beta AlphaLISA Primary Screen. THP-1 LPS/ATP IL-1B secretion, AlphaLISA, 16 h; stronger effect = lower value. activity change, % at 57.5 µM. 4.7% of 360,000 active; in the data active = activity change below about -50%; inconclusive = mostly about -30% to -49%
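THP-1 cells pretreated 1 hr with compounds (up to 57.5 uM final), then stimulated with LPS (250 ng/mL final) plus ATP (1.25 mM final); secreted IL-1B measured by AlphaLISA after 16 hr, decreased signal indicating inhibition.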
HT1080-NT tox = qHTS for induction of synthetic lethality in tumor cells producing 2HG: qHTS for the HT-1080-NT fibrosarcoma cell line; HT-1080-NT fibrosarcoma viability, CellTiter-Glo ATP luminescence, 48 h; Potency, µM (doses to about 46.1 µM), inactives show at the top dose activity, negative = less viability, actives largely listed as cytotoxic; 1.6% of 360,000 active;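 also: NT is the 2HG producing partner of a matched IDH1 knockdown line; potency is read from the fitted curve at half-maximal effect; 0% = DMSO-treated cells and -100% = media-only wells without cells; nearly all actives have a fitted effect of over 55% in size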
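750 cells/well, RPMI + 5% FBS; 2 h settle, compound pin-transfer, 48 h at 37 degrees C. CellTiter-Glo 10 min RT, luminescence. Normalized to DMSO and media-only wells.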
KB-3-1 cytotox = qHTS assay for MDR1-selective chemotherapeutics: Primary screen using the parental adenocarcinoma cell KB-3-1; KB-3-1 viability, CellTiter-Glo ATP luminescence, 72 h; Potency, µM (doses to about 46.1 µM), usual class: cytotoxic; 1.4% of 400,000 active; AID 1347075, 2019; also: potency is read from the fitted curve at half-maximal effect; nearly all actives have a fitted effect of over 60% in size
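Cytotoxicity measured as CellTiter-Glo luminescence after 72 h at 37 C. Compound titrations were pinned onto drug-naive KB-3-1 parental adenocarcinoma cells grown in DMEM with 10% FBS, and normalized data fitted to concentration-response curves.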
HT1080 IDH1KD tx = qHTS for induction of synthetic lethality in tumor cells producing 2HG: qHTS for the HT-1080-IDH1KD cell line; Potency, µM (highest dose often 46.1 µM), without a hit: top-dose activity, negative = toxicity, most hits filed as cytotoxic; HT-1080 IDH1 knockdown viability, ATP luminescence, 48 h; 2% of 360,000 active;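 also: potency is read from the fitted curve at half-maximal effect; 0% = DMSO wells and -100% = cell-free medium wells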
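Knockdown cells (IDH1KD HT-1080) received compounds 2 h after plating at 750 cells/well and were kept 48 h at 37 °C in 5% FBS RPMI. A CellTiter-Glo luminescence read gave % activity for curve fitting.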
Numbers without * were called inactive; i = inactive; ? = inconclusive; . = not tested or not shown; + = active, no number; ! = a repeat was not active; [ ] = another dose, or the depositor's remark. Unless noted, calls follow the shape of the dose curve; as a rule, active = well fitted curve in the direction sought with a large enough effect; inconclusive = small, poorly fitted or top-dose-only effect, or another doubt; inactive = no such curve, though single readings can be large; an effect the other way counts as inactive or inconclusive. Unless noted, % is scaled to controls: 0 for no effect and ±100 for the full control effect.

SMILES	KB-V1 cytotox	IL1B secr inh	HT1080-NT tox	KB-3-1 cytotox	HT1080 IDH1KD tx
CCc1ccc(NC(=O)C(=O)c2ccccc2NC(C)=O)cc1	23µM*	21	-4%	i	-3%
COc1cc2c(cc1OC)C(SC)=NC(C)(C)C2	i	-102*	?	i	?
CCOc1ccc(NC(=O)CSC2=C(C#N)C(c3ccc4c(c3)OCO4)CC(=O)N2)cc1 (stereo not drawn)	i	-55*	-9%	i	?
COc1ccc(CCNC(=O)c2ccc(CS(=O)(=O)c3ccc(C)cc3)o2)cc1OC	4.6µM*!	3	4%	?	-9%
O=C1C2C3C=CC(C4CC34)C2C(=O)N1/N=C/c1ccc(-c2ccc([N+](=O)[O-])cc2)o1 (stereo not drawn)	i	0	-1%	i	-6%
CCCN(CCC)C(=O)Cc1ccc(F)cc1	i	-9	-5%	i	-2%
Cc1cc(N(C)C)cc(C)c1N=Nc1cc[n+]([O-])cc1	i	6	-15%	i	-7%
COC(=O)[C@@H](NS(=O)(=O)c1cc(Br)ccc1Br)C(C)C	i	25	0%	i	3%
O=C(CCNC(=O)c1ccccc1Cl)Nc1ccccc1N1CCCC1	i	15	7%	i	6%
NS(=O)(=O)c1ccc(CNC(=S)NCc2ccc(F)cc2)cc1	i	+	9%	i	0%
CCOC(=O)c1oc2ccccc2c1NC(=O)COc1ccc(F)cc1	8.2µM*	15	4%	i	-1%
C=CCc1cc(OC)ccc1OCC(O)CN1CCN(c2ccc(OC)cc2)CC1 (stereo not drawn)	18µM*!	-12	-10%	i	-25%
COc1ccccc1NC(=O)Cn1c(C)cc(C)c(C#N)c1=O	?	.	.	i	.
CCOC(=O)c1c(C)[nH]c(C)c1S(=O)(=O)NCC(=O)N1CCN(c2cc(Cl)ccc2C)CC1	i	.	.	i	.
Cc1ccc(NC(=O)CN(C)S(=O)(=O)c2ccc3c(c2)CCC(=O)N3)c(C)c1	i	.	.	?	.
O=c1c2ccccc2ncn1CCCOc1ccccc1[N+](=O)[O-]	i	-22	8%	i	12%
CCn1cc([N+](=O)[O-])c(C(=O)N2N=C(c3ccc(O)c(OC)c3)CC2c2ccccc2O)n1 (stereo not drawn)	?	-23	-22%	?	?
Cn1cc([N+](=O)[O-])c(C(=O)Nc2ccc(C(=O)N3CCCCC3)cc2)n1	?	.	?	23µM*	23µM*
Cc1ccc(N2CC(C(=O)N3CCC(C(=O)Nc4cccc(Br)c4)CC3)CC2=O)cc1 (stereo not drawn)	i	?	0%	i	-19%
O=C(NC(c1ccco1)c1cc(Cl)c2cccnc2c1O)c1cccs1 (stereo not drawn)	?	.	.	i	.
COc1cc(CNCCc2ccc(F)cc2)ccc1OCc1ccc(Cl)nc1	?	-56*	?	?	?
Cc1cc(C)c2nc3nc(C)c(C)cc3c(N)c2c1	i	-89*	?	i	13µM*
CC(NC(=O)/C(=C/c1ccc(OC(F)F)cc1)c1ccccc1)c1ccccc1 (stereo not drawn)	6.5µM*	-18	-10%	?	-12%
CNc1ccccc1C(=O)OC(C)C(=O)Nc1ccc(Cl)cn1 (stereo not drawn)	.	-75*	0%	.	4%
CC[C@]1(c2ccccc2OC)ON(c2ccccc2C(F)(F)F)C1=O	?	0	-27%	23µM*	?
SMILES	KB-V1 cytotox	IL1B secr inh	HT1080-NT tox	KB-3-1 cytotox	HT1080 IDH1KD tx
O=[N+]([O-])c1cc(Cl)ccc1N1CCCC1	i	0	0%	i	7%
COc1ccc(-c2nnc(CSc3ncnc4sc5c(c34)CCC5)o2)cc1OC	21µM*	-3	-5%	i	-2%
C[n+]1ccccc1COc1ccc(C(C)(C)C)cc1	?	-5	-10%	23µM*	-23%
COc1ccc(-c2cc(C(F)F)n3ncc(C(=O)N4CCN5CCCC5C4)c3n2)cc1 (stereo not drawn)	i	-65*	9%	i	1%
Cc1ccc(C(=O)NC(=C(Cl)Cl)S(=O)(=O)c2ccc(Cl)cc2)cc1	i	-64*	?	?	?
CC(C)c1ccccc1-n1c(SCc2cc(=O)oc3ccc4ccccc4c23)nnc1-c1cccnc1	21µM*	-51*	-26%	?	?
CC(=O)Sc1nc(-c2ccccc2)[nH]c1S(=O)(=O)c1ccc(C)cc1	i	-5	6%	i	18%
N#Cc1c(-n2ncnc2-c2ccccc2C(F)(F)F)sc2c1CCCCC2	i	.	.	i	.
C/C=C(/CCC1NCCc2c1[nH]c1ccccc21)[Si](C)(C)C (stereo not drawn)	12µM*	-99*	?	18µM*	?
C=CCc1cccc(/C=N/NC(=O)CCCNc2ccc(C)cc2)c1O	23µM*	37	?	?	?
CC(=O)c1ccc(NC(=O)Cn2cc(S(=O)(=O)Cc3ccccc3Cl)c3ccccc32)cc1	i	.	.	i	.
C=CCNc1nc(NCCNC(C)=O)c2sc(-c3ccccc3)cc2n1	i	-3	?	i	-26%
C[n+]1c(/C=C/c2ccnc3ccccc23)cc(/C=C/c2ccnc3ccccc23)c2ccccc21	i	.	.	i	.
O=C(Nc1oc2ccccc2c(=O)c1-c1ccccc1)c1ccco1	i	12	7%	i	1%
O=C(CCCCCl)Nc1c2c(nc3ccccc13)CCC2	i	-7	-6%	i	-14%
CC(C)Cc1nnc(NC(=O)c2ccc(N3CCCC3=O)cc2)s1	i	-16	3%	i	11%
Cc1ccc2nc(NC(=O)C3CCN(S(=O)(=O)c4cccnc4)CC3)sc2c1	?	-16	-1%	?	-11%
O=C(/C=C/c1ccccc1Cl)Nc1cccc(S(=O)(=O)NC2=NCCCCC2)c1	i	-64*	?	?	-13%
N#C/C(=C\c1ccco1)Sc1nc2ccccc2s1	i	-66*	-7%	i	-18%
COc1ccc(S(=O)(=O)N(CC(=O)Nc2ccc(Br)cc2)Cc2ccccc2)cc1	?	.	.	i	.
Cc1cc(C)cc(N(CCC(=O)Nc2nnc(C)s2)S(=O)(=O)c2ccc(Cl)cc2)c1	23µM*	30	-18%	?	-22%
